KB-V1 MDR tox = kills drug-selected multidrug resistant KB-V1 cells. KB-V1 MDR cells viability, CellTiter-Glo, 72 h. AID 1347076. 400,000 compounds, 3.4% hits. Potency, µM (highest dose often 46.1 µM), usual class: cytotoxic; note: nearly all actives have a fitted effect of over 60% in size
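Luminescent ATP read-out (CellTiter-Glo, 10 min) measures survival of drug-selected KB-V1 MDR cells after 72 h, 37 degrees C compound exposure. Medium: phenol-red-free DMEM, 10% FBS. Values from fitted concentration-response curves.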
KB-3-1 tox = kills parental KB-3-1 adenocarcinoma cells | Potency, µM (titrated, usually from 46.1 µM), actives largely listed as cytotoxic | 400,000 compounds, 1.4% hits | AID 1347075 | KB-3-1 viability, CellTiter-Glo ATP luminescence, 72 h; note: nearly all actives have a fitted effect of over 60% in size
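KB-3-1 parental drug-naive adenocarcinoma cells in DMEM/10% FBS, incubated 72 h at 37 C with pin-transferred compounds across a concentration series. Viability by CellTiter-Glo luminescence; concentration-response curves fitted after normalization.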
IL1B secr inh = inflammasome signaling inhibition, IL-1 beta readout; THP-1 LPS/ATP IL-1B secretion, AlphaLISA, 16 h; active compounds read low; activity change, % at 57.5 µM; 360,000 compounds, 4.7% hits; in the data active = activity change below about -50%; inconclusive = mostly about -30% to -49%
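Secreted IL-1B measured by AlphaLISA bead assay after 16 h compound exposure of THP-1 cells; compounds (final up to 57.5 uM) added 1 h before LPS (250 ng/mL) and ATP (1.25 mM) stimulation; lower signal means less secretion.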
MCF10A rereplic = inducers of DNA re-replication in MCF 10A breast cells. MCF 10A DNA re-replication, Hoechst nuclear intensity, 48 h. Potency, µM (titrated, usually from 46.1 µM), usual class: activators. 350,000 compounds, 2.9% hits. AID 624296; note: nearly all actives have a fitted effect of over 50% in size
SW480 rereplic = DNA re-replication induction in SW480 cells. SW480 DNA re-replication, Hoechst DNA content imaging, 48 h. Potency, µM (series often up to 46.1 µM), actives largely listed as activators. 340,000 compounds, 1.8% hits; note: nearly all actives have a fitted effect of over 55% in size
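DNA re-replication was detected as more nuclei of elevated Hoechst intensity after 48 hr exposure to compound (23 nL pinned per well of 250 cells).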
Numbers stand for hits; - = inactive; ? = inconclusive; . = not tested or not shown; ! = not active in a repeat. Shown are actives, neighbours in structure and some others; about 9.9% of the full set was active somewhere. Unless noted, calls come from the whole dose curve; as a rule, active = well fitted curve in the direction sought with a large enough effect; inconclusive = small, poorly fitted or top-dose-only effect, or another doubt; inactive = no such curve, though single readings can be large; an effect the other way counts as inactive or inconclusive.

SMILES | KB-V1 MDR tox | KB-3-1 tox | IL1B secr inh | MCF10A rereplic | SW480 rereplic
Cc1ccc(NC(=O)COC(=O)C2(CC(=O)NC(C)(C)C)CCCC2)cc1C | - | - | -92.2 | - | -
COCCNC(=O)CSc1cc(-c2ccccc2)c2ccc(OC)cc2n1 | ? | ? | - | ? | -
O=C(Nc1ccccc1-c1ccccc1)C1CCCN(c2ncccn2)C1 (stereo unspecified) | 21µM | - | - | - | -
COc1ccc(N2CC(NC(=O)c3ccco3)CC2=O)cc1OC (stereo unspecified) | - | - | . | . | .
O=C(NCCn1cc(SCc2ccc(F)cc2)c2ccccc21)c1c(F)cccc1F | 18.4µM! | ? | -60.9 | ? | -
CC(C)N(Cc1nc(-c2ccc(Cl)cc2)no1)C(=O)/C=C/c1ccccc1 | 16µM | - | -62 | ? | -
COc1ccccc1N1CCN(C(=O)CSc2nc3ccccc3o2)CC1 | 21µM | - | - | ? | -
CC(C)CC(NS(=O)(=O)OCC(Cl)(Cl)Cl)c1ccccc1 (stereo unspecified) | 23.1µM | - | - | ? | -
Cc1cc(Br)ccc1NC(=O)CN(C)C(=O)c1cc([N+](=O)[O-])ccc1N1CCOCC1 | ? | - | -59 | - | -
O=C(N/N=C/c1ccc(N2CCOCC2)cc1)c1cccs1 | - | - | - | - | 6.5µM
O=C(NNC(=O)c1cc(-c2ccncc2)nc2ccccc12)Nc1ccc(F)cc1 | - | - | - | - | -
O=C(/C=C/c1ccc(Cl)cc1)Nc1cccc([S+](=O)([O-])Nc2ccccc2F)c1 | - | - | . | . | .
Cc1cccc(-c2nnc3n2N=C(c2ccccc2)CS3)c1 | 8.2µM | ? | - | - | -
C[C@H](CO)N1C[C@H](C)[C@@H](CN(C)C(=O)Nc2ccc(C(F)(F)F)cc2)Oc2c(NC(=O)Nc3ccccc3)cccc2C1=O | - | ? | -58.2 | ? | -
Cc1nc2nc(C(F)(F)F)[nH]n2c(=O)c1Cc1ccccc1 | ? | - | . | . | .
COc1ccc(C(C)(O)c2nc(-c3ccc(S(C)(=O)=O)cc3)cs2)cc1 (stereo unspecified) | - | - | - | . | .
CCOC(=O)C1=C(C)NC(c2cccs2)C(=O)N1 (stereo unspecified) | - | - | - | - | ?
COc1ccc(-c2nn(-c3ccccc3)cc2/C=C(\CC(=O)O)c2nc3ccccc3s2)cc1OC | - | - | - | 18µM | -
COc1ccc(CNc2ccc3c(c2)ncn3C)cc1OC | ? | ? | - | - | 10µM
N#Cc1c(NC(=O)c2ccccc2)sc2c1CCC2 | 4.6µM | 16µM | - | ? | 10µM
O=S(=O)(Nc1ccc(O)c(Sc2nc3ccccc3s2)c1)c1ccc(F)cc1 | - | - | - | ? | -
Oc1ccc(NCc2ccccc2OCc2ccccc2)cc1 | - | - | -73.6 | 23.1µM | 14.6µM
CCc1ccc(C2=NN(C(C)=O)C(c3ccco3)C2)cc1 (stereo unspecified) | - | ? | - | ? | -
CCCOc1ccc(C(=O)C(c2ccccc2)N2CCOCC2)cc1 (stereo unspecified) | - | - | - | - | -
Nc1cc(=O)nc(SCC(=O)Nc2ccc(F)cc2)n1CCc1ccccc1 | - | - | . | . | .
SMILES | KB-V1 MDR tox | KB-3-1 tox | IL1B secr inh | MCF10A rereplic | SW480 rereplic
COc1ccc(C=O)cc1OS(=O)(=O)c1ccc(NC(C)=O)cc1 | - | - | - | ? | 18µM
O=C1N=C(N2CCOCC2)S/C1=C/c1ccc(-c2ccc(F)cc2)o1 | - | - | - | ? | ?
C=CCNC(=O)C1CC1(c1ccc(C)cc1)c1ccc(C)cc1 (stereo unspecified) | ? | - | - | ? | -
COc1ccccc1CNc1nc(=S)[nH]c2cc(OC)c(OC)cc12 | - | - | - | - | 3.3µM
CCN(C(=O)Cn1c(=O)oc2cc(S(=O)(=O)N3CCCCC3)ccc21)c1ccccc1 | - | ? | . | . | .
CCNC(=S)N(CCc1c(C)[nH]c2ccc(C)cc12)Cc1cccs1 | ? | - | -53 | ? | -
Cc1ccc(-n2c(C3CC3c3ccc(Cl)cc3)n[nH]c2=S)cc1 (stereo unspecified) | 21µM | - | - | ? | ?
Clc1ccc(-c2nnc3n2-c2ccccc2SC3)cc1 | - | - | - | - | ?
Cc1cccc(/C=N/NC(=O)c2ccc(Br)cc2)c1 | ? | - | - | ? | -
CC(C)N1C(=O)/C(=C/c2nc3ccccc3c(=O)n2-c2ccccc2)c2ccccc21 | ? | ? | -96 | 16µM | ?
COc1cc(-c2cc(NC(C)=O)c3ncc(-c4ccc(F)cc4)n3c2)cc(OC)c1OC | 16µM | - | . | . | .
Cc1ccc(CNC(=O)CN2C(=O)CSc3ccc(S(=O)(=O)N(C)C)cc32)cc1 | - | - | . | . | .
CCN(CC)CCN1C(=O)C(O)=C(C(=O)c2cc3cccc(OC)c3o2)C1c1ccc(F)cc1 (stereo unspecified) | - | - | - | - | -
Nc1nc(CSc2ccc(Cl)cc2)nc(N2CCCCC2)n1 | ? | - | -59 | - | -
Cc1ccc2nc(-c3ccccc3)cc(C(=O)Nc3cccnc3)c2c1 | 2.91µM | - | - | - | -
O=c1nc(Nc2cccc(Cl)c2)oc2cc(Cl)oc(=O)c12 | ? | - | - | 16µM | -
COc1ccc(CCN2C(=O)CC(NNc3ccc([N+](=O)[O-])cc3)C2=O)cc1OC (stereo unspecified) | ? | - | - | - | -
CCC(C(=O)NC(C)(C)C)N(C(=O)Cn1nnc(-c2ccccc2F)n1)c1cccc2c1CCCC2 (stereo unspecified) | 1.64µM | - | - | - | -
NC(=S)n1[nH]c(-c2ccc([N+](=O)[O-])cc2)c(N=Nc2ccc(Cl)cc2)c1=O | - | 18µM | -92 | - | -
FC(F)Sc1ccc(-n2c(-c3ccc(Cl)cc3)c[n+]3c2CCC3)cc1 | - | ? | ? | ? | -
Cc1cccc(NC(=O)/C(C#N)=C/c2ccc(Sc3ccccc3)o2)c1C | - | - | - | 18µM | ?
Cn1c(Cl)cnc1C1CC(=O)c2cc(Cl)ccc2O1 (stereo unspecified) | ? | ? | -95.1 | ? | 10.3µM
O=[N+]([O-])c1cc(/C=N/N2CCCCC2)ccc1Cl | - | - | - | - | -
CCOC(=O)c1cc2c(=O)n3ccccc3nc2n(Cc2ccco2)c1=NC(=O)c1cccnc1 | - | - | - | ? | 6.5µM
O=S(=O)(c1ccc(Oc2ccc(Br)cc2F)nc1)N1CCCCC1 | 23µM | ? | - | - | ?
SMILES | KB-V1 MDR tox | KB-3-1 tox | IL1B secr inh | MCF10A rereplic | SW480 rereplic
Cc1cc(C)n(-c2ccc(C(=O)Nc3ccc(N4CCOCC4)cc3)cc2)n1 | - | - | - | - | -
COc1ccc(NC(=O)Nc2cccc3c2O[C@H](CN(C)S(=O)(=O)c2ccc(F)cc2)[C@@H](C)CN([C@H](C)CO)C3=O)cc1 | - | ? | - | - | -
O=C1CC2c3ccccc3CCN2C(=O)CN1Cc1ccccc1 (stereo unspecified) | - | - | - | . | .
COc1ccc2c(-c3ccccc3)cc(SCC(=O)NC(N)=O)nc2c1 | - | - | - | 5.8µM | -
S=C(Nc1ccc(Oc2ccccc2)cc1)NC1CCCC1 | ? | - | - | ? | -
COCCNC(=O)c1ccc2c(Cl)c3c(nc2c1)CCC3 | - | - | - | - | -
N#Cc1c2n(c3c(=O)n(Cc4ccccc4Cl)cnc13)CCCCC2 | - | ? | - | 12µM | -

Screening results as filed in PubChem.
